In test [1] the test system is XIP peptide (Xip251-270) binding. The test can be described thus: small-molecule binders of XIP peptide, primary screen, biochemical, small-molecule microarray, fluorescence 635/667 nm, 0.1 µg/mL protein (AID 1182). As to conditions: fluorescent protein binding, 635 nm, higher = more signal, called active from +8 up or from −8 down.
The subject of another test is XIP peptide (Xip251-270). The test can be described thus: small-molecule binders of XIP peptide, primary screen, biochemical, small-molecule microarray, fluorescence 635/667 nm, 0.5 µg/mL protein (AID 1183). The following applies: small-molecule microarray binding, fluorescence 635 nm; higher = more signal.
A short description of test [2]: Plasmodium falciparum growth inhibition, primary screen, strain 3D7, DAPI fluorescence, 100 nL (AID 1184).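 Further: parasites grown inside human red blood cells in medium with human serum.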 As to conditions: P. falciparum 3D7 growth, 3 d, higher = more signal.
For test [3], the target named is Homeobox protein Hox-A13 (Mus musculus) (UniProt Q62424). The test can be described thus: inhibitors of HoxA13-DNA binding, primary screen, biochemical, fluorescence polarization, labeled oligonucleotide (AID 1185). As to conditions: 15 min, higher = more signal, called active from +8 up or from −8 down. A general note: In fluorescence polarisation assays a small probe gives low polarisation when free and higher when bound to something large.
Chain of Homeobox protein Hox-A13 (Mus musculus) (Q62424 whole entry, looked up): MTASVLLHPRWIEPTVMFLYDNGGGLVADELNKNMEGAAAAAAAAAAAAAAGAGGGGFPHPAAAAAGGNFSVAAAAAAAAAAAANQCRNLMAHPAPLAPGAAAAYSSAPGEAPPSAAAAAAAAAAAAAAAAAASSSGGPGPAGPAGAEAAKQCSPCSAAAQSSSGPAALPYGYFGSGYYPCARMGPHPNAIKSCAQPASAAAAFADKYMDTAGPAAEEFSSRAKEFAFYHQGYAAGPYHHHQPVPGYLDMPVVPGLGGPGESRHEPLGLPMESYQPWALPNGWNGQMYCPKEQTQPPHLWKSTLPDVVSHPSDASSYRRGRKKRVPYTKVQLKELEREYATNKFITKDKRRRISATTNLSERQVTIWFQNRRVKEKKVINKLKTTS

A short description of test [4]: inhibitors of hydroxyurea-induced Chk1 phosphorylation, primary screen, imaging, HeLa, phospho-Chk1 antibody, percent positive cells (AID 1186). As to conditions: hydroxyurea-induced phospho-Chk1 immunofluorescence imaging, higher = more signal.
Test [5] can be described thus: inhibitors of hydroxyurea-induced Chk1 phosphorylation, primary screen, imaging, HeLa, phospho-Chk1 nuclear intensity (AID 1187). The following applies: hydroxyurea-induced phospho-Chk1 immunofluorescence imaging, higher = more signal.

The source made the active and inactive calls. Unless noted, how the calls were made is not given here.

Take `CN1CCC(CCCO)=CC1c1cccs1` (stereo unspecified): the composite z-score was 0.912 (inactive) in test [1] and -1 in the test with XIP peptide (Xip251-270). Further, the z-score in test [2] was 0.896; in test [3] it was -4.21 (inactive); in test [4], 1.02 (inactive); in test [5] it was 0.692 (inactive).

As for `NC(=O)N1C(=O)C2C(C1=O)C1C=C(CCCO)C2C(C2CC2)N1Cc1cc2c(cc1Br)OCO2` (stereo unspecified), the composite z-score is -0.0845 (inactive) in test [1] and -0.102 with XIP peptide (Xip251-270). The z-score in test [2] is 1.74; in test [3], -7.26 (inactive); in test [4], 0.207 (inactive); in test [5], 0.727 (inactive).

In the case of `COC(=O)c1c2oc(c1C(=O)OC)C(=O)NC1(CCCCC1)c1cn(nn1)C[C@H](Cc1ccccc1)NC(=O)N[C@H](CO)CC2`, the composite z-score in test [1] is 0.064 (inactive); in the test on XIP peptide (Xip251-270) it was -0.271. The z-score is 0.196 in test [2], -4.41 (inactive) in test [3], -0.0736 (inactive) in test [4] and -0.183 (inactive) in test [5].

Turning to `COc1ccc(CCNC(=O)[C@@]2(c3ccc([N+](=O)[O-])cc3)CC(=O)N(CC34CC5CC(CC(C5)C3)C4)[C@@H]2c2ccc(CO)cc2I)cc1`, the composite z-score in test [1] was 0.417 (inactive); in the test with XIP peptide (Xip251-270), 0.723. The z-score is -1.46 in test [2], -0.814 (inactive) in test [3], -0.155 (inactive) in test [4] and 0.022 (inactive) in test [5].

As for `COc1ccc(C(=O)Nc2cccc(CN3C(=O)[C@]4(O[C@H](CCn5cc(CCO)nn5)[C@@H]([Si](C)(C)c5ccc(OC)cc5)[C@@H]4C)c4ccccc43)c2)cc1`, the results for the composite z-score (in test [1]; in the test on XIP peptide (Xip251-270)) were -0.16 (inactive) and 0.249, respectively. Moreover, the z-score in test [2] was -2.72; in test [3], -4.83 (inactive); in test [4], -0.745 (inactive); in test [5], -2.04 (inactive).

As to `COC(=O)C(CC#Cc1ccc2c(c1)[C@]1(C(=O)N2)[C@H](c2ccccc2OCCO)N2[C@H](c3ccccc3)[C@H](c3ccccc3)OC(=O)[C@H]2[C@@H]1C(N)=O)C(=O)OC`, the composite z-score is 0.945 (inactive) in test [1] and 0.787 in the test on XIP peptide (Xip251-270). In addition, the z-score in test [2] is -2.24; in test [3], -2.21 (inactive); in test [4] it was 0.202 (inactive); in test [5] it was 0.555 (inactive).

As for `C=CCC(OC(C)=O)[C@@H]1[C@@H](N(Cc2ccc(-c3cccc(C(F)(F)F)c3)o2)C(=O)c2cccc3ccccc23)c2cc(OCCCO)ccc2N1C(=O)Cc1ccc2ccccc2c1` (stereo partly specified), the figures for the composite z-score (in test [1]; in the test with XIP peptide (Xip251-270)) were -0.16 (inactive) and 0.0499, respectively. Further, the z-score in test [2] was -1.78; in test [3], -3.09 (inactive); in test [4] it was 0.233 (inactive); in test [5], 0.504 (inactive).

With `O=C(NCc1ccccc1)[C@@H]1c2ccccc2C(=O)N(C2Cc3ccccc3C2)[C@H]1c1ccc(CO)cc1`, the composite z-score was 0.72 (inactive) in test [1] and 0.731 with XIP peptide (Xip251-270). In addition, the z-score in test [2] was -0.276; in test [3] it was -2.13 (inactive); in test [4], 0.26 (inactive); in test [5], -0.16 (inactive).

As to `O=C1OCCC=C[C@H]2OC34C=CCN(Cn5nnc6ccccc65)C(=O)[C@H]3N(CCO)C(=O)[C@@H]4C12` (stereo partly specified), the values for the composite z-score (in test [1]; in the test on XIP peptide (Xip251-270)) were -0.681 (inactive) and -0.552, respectively. The z-score was -0.288 in test [2], -2.78 (inactive) in test [3], -0.943 (inactive) in test [4] and -1.01 (inactive) in test [5].

Take `CC(C)[Si](C#C[Si](C(C)C)(C(C)C)C(C)C)(O[C@H](C)c1cn(Cc2ccccc2)nn1)C(C)C`: the results for the composite z-score (in test [1]; in the test with XIP peptide (Xip251-270)) were -0.0845 (inactive) and 0.0972, respectively. For the same compound, the z-score is 1.59 in test [2], -0.236 (inactive) in test [3], -0.175 (inactive) in test [4] and -0.288 (inactive) in test [5].

In the case of `O=C1C2C=CC(C(O)c3ccc(F)cc3)N(Nc3ccc([N+](=O)[O-])cc3)C2C(=O)N1c1ccccc1` (stereo unspecified), the composite z-score in test [1] was 0.224 (inactive); in the test on XIP peptide (Xip251-270), 0.942. The z-score is -0.255 in test [2], -4.16 (inactive) in test [3], 0.137 (inactive) in test [4] and 0.653 (inactive) in test [5].

Consider `COCCCNC(=O)[C@@]1(Cc2ccccc2CN=[N+]=[N-])N=C(c2ccc(OCCCO)cc2)O[C@H]1c1ccccc1CN=[N+]=[N-]`, for which the composite z-score in test [1] was 1.01 (inactive); in the test with XIP peptide (Xip251-270) it was 0.443. Besides, the z-score is -2.23 in test [2], -4.09 (inactive) in test [3], -0.485 (inactive) in test [4] and -0.763 (inactive) in test [5].

For `COCCOC(=O)N1C(=O)[C@@]2(c3ccccc31)[C@H](C(=O)N1CCCCCCC1)[C@H]1C(=O)O[C@H](c3ccccc3)[C@H](c3ccccc3)N1[C@@H]2c1ccc(OCCO)cc1`, the values for the composite z-score (in test [1]; with XIP peptide (Xip251-270)) were 6.55 (inactive) and 0.992, respectively. For the same compound, the z-score in test [2] was -2.03; in test [3], -15.8 (active); in test [4] it was -0.261 (inactive); in test [5], -0.268 (inactive).

For `C=C(CCCC)/C(=C/C[C@H](OC(C)=O)c1ccc(OCCO)cc1)c1cnc2ccccc2c1`, the results for the composite z-score (in test [1]; with XIP peptide (Xip251-270)) were 0.578 (inactive) and 0.741, respectively. For the same compound, the z-score in test [2] is -2.93; in test [3], -4.14 (inactive); in test [4], 0.212 (inactive); in test [5], -0.34 (inactive).

For the compound `COC(=O)[C@@]1(Cc2ccc(OC)cc2)[C@H]2c3cc(C(=O)N4CCCC4)n(CCc4ccc(O)c(O)c4)c3C[C@H]2CN1C(=O)c1ccccc1`, the composite z-score in test [1] was 1.75 (inactive); in the test with XIP peptide (Xip251-270), 0.83. For the same compound, the z-score in test [2] is -1.62; in test [3], -6.01 (inactive); in test [4], 0.264 (inactive); in test [5], 0.379 (inactive).

As to `CCOC(=O)C1=CC[C@H]2C(=O)N(c3ccccc3)C(=O)[C@@H]12`, the values for the composite z-score (in test [1]; with XIP peptide (Xip251-270)) were 0.571 (inactive) and 0.903, respectively. The z-score in test [2] was -0.55; in test [3], -3.98 (inactive); in test [4], 0.152 (inactive); in test [5], -0.177 (inactive).

Consider `CN(C)C(=O)[C@]1(Cc2ccccc2)N=C(c2ccc(OCCCO)cc2)O[C@@H]1c1ccccc1N=[N+]=[N-]`, for which the composite z-score is 0.79 (inactive) in test [1] and 0.708 in the test on XIP peptide (Xip251-270). Also, the z-score is -2.31 in test [2], -5.85 (inactive) in test [3], -0.366 (inactive) in test [4] and -0.903 (inactive) in test [5].

As to `C=CCN(Cc1ccccc1)C(=O)C(c1cccs1)N(C(=O)/C=C\C(=O)O)c1ccc(CCOCCO)cc1` (stereo unspecified), the composite z-score is -0.524 (inactive) in test [1] and 0.625 in the test on XIP peptide (Xip251-270). The z-score was 0.155 in test [2], 0.12 (inactive) in test [3], -1.25 (inactive) in test [4] and -0.565 (inactive) in test [5].

On to `CC(C)N1CC=CC23O[C@@H]4C=CCOC(=O)[C@@H]4[C@H]2C(=O)N(CCCCCO)[C@@H]3C1=O` (stereo partly specified), for which the results for the composite z-score (in test [1]; in the test on XIP peptide (Xip251-270)) were 0.334 (inactive) and 0.729, respectively. Moreover, the z-score in test [2] was -0.758; in test [3], -3.4 (inactive); in test [4], 0.0031 (inactive); in test [5], -0.0755 (inactive).

For `COCC(=C=CC[C@H](O)c1ccccc1OCCO)CCO`, the composite z-score was 2.87 (inactive) in test [1] and -0.501 in the test on XIP peptide (Xip251-270). For the same compound, the z-score in test [2] is -0.549; in test [3], -2.98 (inactive); in test [4], 0.387 (inactive); in test [5], -0.186 (inactive).

As to `Cc1c(NC(=O)/C(C#N)=C/c2cccc([N+](=O)[O-])c2)c(=O)n(-c2ccccc2)n1C`, the values for the composite z-score (in test [1]; in the test on XIP peptide (Xip251-270)) were 0.92 (inactive) and 0.695, respectively. Besides, the z-score in test [2] is -0.413; in test [3], -2.41 (inactive); in test [4], -0.782 (inactive); in test [5], -1.15 (inactive).

These data come from PubChem BioAssay.
